GALC G270D act – raises human GALC G270D mutant activity in cells; P54803; 145M-Twi-hGALC-G270D cells (Twitcher mouse brain line with human GALC G270D), HMU-beta-Gal fluorescence, 48 h; Potency, µM (series often up to 57.5 µM), hits mostly activators; hit rate 0.1% among 45,000; AID 1159614; note: potency is the fitted concentration of half-maximal effect; 0% is about no effect; nearly all actives have a fitted effect of over 65% in size
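Mutant human GALC (G270D), stably expressed in a Twitcher mouse brain cell line lacking endogenous GALC, is measured in live-treated cells via 6-hexadecanoylamino-4-methylumbelliferyl-β-galactoside hydrolysis (0.1 mM final, pH 5.2) with fluorescent detection.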
TSG101-PTAP inh – blocks PTAP binding to human TSG101, validation. Q99816. Fluorescence polarization, FITC-PTAP peptide/Tsg101, 20 min. 44,000 tested, under 10 active. AID 1347069. Potency, µM (highest dose often 115 µM), actives largely listed as inhibitors; note: potency is the fitted concentration of half-maximal effect; 0% is about no effect
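qHTS FP binding, 20 min r.t.: 10 uM Tsg101 domain + 50 nM FITC-PTAP peptide, pH 7.5 HEPES buffer with TCEP and EDTA.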
DRV1 agonist – agonists of human resolvin D1 receptor DRV1 (GPR32); CHO-K1 GPR32 beta-arrestin PathHunter luminescence, 90 min; zero percent set by DMSO-only wells; activation, % at 76.9 µM; hit rate 2.5% among 48,000;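 active = activation of at least 60% and not above a set upper limit, about 1 call in 100 departs from these limits; inconclusive = activation of 40% to 60%, or above that upper limit; inactive = activation under 40%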; note: 0% is about no effect
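Engineered CHO-K1 line co-expressing GPR32-ProLink and EA-beta-arrestin. Compound treatment lasted 90 min at 37 °C. Luminescence was recorded after 1 h with substrate at ambient temperature, relative to DMSO basal wells.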
FH mod – Identification of activators of human fumarate hydratase by quantitative high-throughput screening. Fumarate hydratase, mitochondrial (Homo sapiens), P07954. hit rate 0.22% among 54,000. Potency, µM (series often up to 79.9 µM), inactives show at the top dose activity change, negative = inhibition, hits mostly inhibitors. FH coupled MDH/diaphorase resazurin fluorescence, 15 min; note: potency is the fitted concentration of half-maximal effect; % is set by controls: 0 for no effect and ±100 for the full control effect; the screen sought activators but most active calls are inhibition curves; nearly all actives have a fitted effect of over 45% in size
B2AR arrestin ag – ADRB2 beta-arrestin recruitment. HTLA Tango cells, beta-arrestin recruitment, luciferase luminescence, 18 h. Potency, µM (titrated, usually from 46.1 µM), usual class: activators. 44,000 tested, under 10 active. AID 1347077;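 note: potency is the fitted concentration of half-maximal effect; 0% = DMSO and full agonism = EC100 isoproterenol or metaproterenol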
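Receptor–beta-arrestin recruitment read by tTA-responsive luciferase: compound titrations (up to 46 µM) incubated 18 h with Tango cells, then luminescent substrate 15 min at room temperature. Concentration-response fits classified by r2, efficacy and activity.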
GALK inhibitor – inhibits human galactokinase; P51570; recombinant GALK, Kinase-Glo ATP luminescence, 1 h; Potency, µM (top dose mostly 57.5 µM), for the others: at the highest dose activity, negative = inhibition, actives largely listed as inhibitors; 44,000 tested, under 10 active; AID 1347072;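 note: plate controls were full GALK reaction for no effect and reaction lacking GALK for full effect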
Target sequence (P51570 whole entry, looked up): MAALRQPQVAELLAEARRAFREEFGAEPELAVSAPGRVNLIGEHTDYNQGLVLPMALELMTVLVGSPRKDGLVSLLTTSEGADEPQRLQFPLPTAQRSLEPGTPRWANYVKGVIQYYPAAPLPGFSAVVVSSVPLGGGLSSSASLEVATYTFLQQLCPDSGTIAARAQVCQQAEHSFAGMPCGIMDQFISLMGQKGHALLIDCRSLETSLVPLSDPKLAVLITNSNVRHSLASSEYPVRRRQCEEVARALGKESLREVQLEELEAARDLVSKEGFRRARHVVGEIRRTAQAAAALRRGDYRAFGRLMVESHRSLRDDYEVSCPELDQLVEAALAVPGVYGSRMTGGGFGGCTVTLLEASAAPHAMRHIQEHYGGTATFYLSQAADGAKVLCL
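Reactions with and without enzyme served as controls. GALK at 5 nM phosphorylates 100 uM galactose using 35 uM ATP (HEPES pH 8.0, Mg2+) for 1 h at RT, with luminescence read 10 min after adding Kinase-Glo Plus.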
The depositor's hits bear a star; i = inactive; u = inconclusive; x = no result given; [ ] = another dose, or the depositor's remark. Shown are actives, neighbours in structure and some others; about 2.8% of the full set was active somewhere. Unless noted, calls come from the whole dose curve; as a rule, active = well fitted curve in the direction sought with a large enough effect; inconclusive = small, poorly fitted or top-dose-only effect, or another doubt; inactive = no such curve, though single readings can be large; an effect the other way counts as inactive or inconclusive.

SMILES	GALC G270D act	TSG101-PTAP inh	DRV1 agonist	FH mod	B2AR arrestin ag	GALK inhibitor
O=C(NCc1cccc(Cl)c1)C1CCCN(c2nn3cc(-c4ccc(F)cc4)nc3s2)C1 (centres undefined)	i	i	-16	-10%	i	-6%
CC(C)=CCC[C@](C)(O)[C@H]1CC[C@]2(C)[C@@H]1[C@H](O)CC1[C@@]3(C)CC[C@H](O)C(C)(C)C3[C@@H](O[C@@H]3O[C@H](CO)[C@@H](O)[C@H](O)[C@H]3O[C@@H]3OC[C@@H](O)[C@H](O)[C@H]3O)C[C@]12C (some centres undefined)	x	x	x	8%[20.6 µM]	x	x
Nc1nc(Cl)nc2c1ncn2[C@@H]1O[C@H](COP(=O)(O)OP(=O)(O)OP(=O)(O)O)C(O)[C@H]1O (some centres undefined)	x	x	x	-14%[53.3 µM]	x	x
Cn1ccc2c(OCC(=O)NCc3ccc(F)cc3)cccc2c1=O	i	i	68*	-8%	i	-4%
C=C1C(=O)OC2/C=C(\COC(C)=O)CC/C=C(\C=O)CC(OC(=O)C(C)CC)C12 (centres undefined)	x	x	x	-1%[53.3 µM]	x	x
COc1ccc(Cn2c(SCC(=O)Nc3ccc(OC)cc3)nc3ccccc32)cc1	i	i	16	-11%	i	-2%
COc1ccc(NC(=O)CCCN2C(=O)C(c3ccccc3)Oc3cccnc32)cc1OC (centres undefined)	i	i	76*	-6%	i	1%
Clc1cccc(-n2ncc3c(NCCCc4ccccc4)ncnc32)c1	i	i	u	-18%	i	-1%
COc1cc2c(cc1O)C(c1ccc(O)cc1)C(C)C(C)C2 (centres undefined)	x	x	x	-17%	x	x
COc1cc(OC)c(C(=O)NCc2nc(-c3ccccc3)no2)cc1OC	i	i	71*	-23%	i	-10%
CCc1c(C)c2ccc3c(c2oc1=O)CN(Cc1ccccc1)CO3	25µM*	i	48	2%	i	0%
Cc1ccc(NC(=O)CN2C(=O)COc3ccc(S(=O)(=O)NC4CCCC4)cc32)cc1Cl	i	i	106*	-20%	i	-6%
Cc1ccc(NC(=O)CC(C)S(=O)(=O)c2ccc3c(c2)NC(=O)CO3)c(C)c1 (centres undefined)	i	i	74*	-19%	i	6%
Cc1cc(C)cc(OCC(=O)N2CCC(c3nc4ccccc4s3)CC2)c1	i	i	25	-17%	i	1%
Cc1ccc(N(CC(=O)Nc2ccc(C)c(F)c2)S(=O)(=O)c2c(C)n[nH]c2C)cc1	i	i	102*	-20%	i	8%
CCCc1c(OCCCCc2nn[nH]n2)ccc(C(C)=O)c1O	i	x	87*	-5%[53.3 µM]	x	x
CC(C)(C)c1ccc(C(=O)Nc2cn3cc(-n4ccnc4)ccc3n2)cc1	x	x	x	16%	x	x
N#C/C(=C\c1ccc(-c2cc(Cl)ccc2Cl)o1)C(=O)Nc1ccccc1C(=O)O	i	i	111*	-18%	i	0%
Cc1cc(N2CCN(C)CC2)nc2ccc(NC(=O)Nc3cccc(Cl)c3)cc12	i	i	93*	-10%	i	2%
C[C@@H]1O[C@@H](O[C@H]2[C@H](OC(=O)[C@]34CCC(C)(C)C[C@H]3C3=CCC5[C@@]6(C)CC[C@H](O[C@@H]7O[C@H](CO[C@@H]8OC[C@H](O)[C@H](O)[C@H]8O)[C@@H](O)[C@H](O)[C@H]7O)C(C)(C)C6CC[C@@]5(C)[C@]3(C)C[C@H]4O)OC[C@@H](O)[C@@H]2O)[C@H](O)[C@H](O)[C@H]1O[C@@H]1OC[C@H](O)[C@H](O[C@@H]2OC[C@@H](O)[C@H](O)[C@H]2O)[C@H]1O (some centres undefined)	x	x	x	-5%[13.5 µM]	x	x
COc1ccccc1C(=O)NCCc1csc(-c2ccc(C(F)(F)F)cc2)n1	i	i	12	u	i	2%
COc1ccc2c(C)c(CCC(=O)NCCc3ccc(Cl)cc3)c(=O)oc2c1	x	i	108*	x	i	2%
Cc1cc(Cl)ccc1OCC(=O)N1CCC(c2nc3ccccc3s2)CC1	i	i	u	u	i	-11%
CCc1ccccc1Nc1ncnc2c1cnn2-c1ccc(Cl)cc1	i	i	73*	-11%	i	0%
CCN(CC)CCOc1ccccc1C(=O)CCc1ccccc1	i	x	107*	5%[53.3 µM]	x	x
SMILES	GALC G270D act	TSG101-PTAP inh	DRV1 agonist	FH mod	B2AR arrestin ag	GALK inhibitor
C=C1[C@@H](OC(C)=O)CC[C@@]2(C)[C@@H](OC(C)=O)[C@H](OC(C)=O)C3=C(C)C[C@H](OC(=O)C(C)CC)[C@@H]([C@@H](OC(C)=O)[C@H]12)C3(C)C (some centres undefined)	x	x	x	-1%[20.6 µM]	x	x
COc1ccc(NC(=O)c2ccc(NC(=O)CCS(=O)(=O)c3cccs3)cc2)cc1Cl	i	i	u	-6%	i	2%
CCc1ccc(NC(=O)CN2C(=O)c3cccc4cccc2c34)cc1	x	i	120*	x	i	u
CCC(=O)N1CCc2cc(S(=O)(=O)CCC(=O)Nc3ccc(Cl)c(C(F)(F)F)c3)ccc21	i	i	88*	1%	i	6%
CN1CCc2c(sc3c2C(=O)NC(c2ccc(OC(=O)c4ccc(C(C)(C)C)cc4)cc2)N3)C1 (centres undefined)	i	i	65*	u	i	1%
C=C/C=C/[C@@H]1OC[C@H](/C=C/C=C/C)[C@H]1O	x	x	x	10%	x	x
C[C@@H]1COCCN1c1cc(=O)n2c(n1)N(Cc1cncc(Cl)c1)[C@H](C(F)(F)F)CC2	x	x	x	13%	x	x
CC(C)(C)NCc1cc(Nc2ccnc3cc(Cl)ccc23)c2c(c1O)CCCC2	x	x	x	0%[0.673 µM]	x	x
Cc1ccc(-n2ncc3c(N4CCN(CCO)CC4)ncnc32)cc1Cl	i	i	65*	-12%	i	0%
CN1C(=O)C(C)(C)c2cc(S(=O)(=O)N3CCCC3C(=O)Nc3ccc(F)cc3)ccc21 (centres undefined)	i	i	-2	1%	i	3%
CC(C)(C)n1nc(Cc2cccc([N+](=O)[O-])c2)c2c(N)ncnc21	x	x	x	-13%	x	x
O=C(NCc1cccc(Cl)c1)C1CCN(c2nn3cc(-c4ccc(F)cc4)nc3s2)CC1	i	i	62*	0%	i	2%
N=c1n(CCN2CCCCC2)c2ccccc2n1CC(O)COc1ccc(Cl)cc1Cl (centres undefined)	i	i	70*	-8%	i	1%
CCCn1c(=O)c2sccc2n2c(CCCC(=O)NCc3ccccc3)nnc12	i	i	0	0%	i	0%

From PubChem
